Results on 9 compounds are retold here after PubChem BioAssay (Tox21).

Experiment [1] is described as follows: qHTS assay to identify small molecule agonists of the RXR signaling pathway - cell viability counter screen (AID 1159529).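 Note: HEK 293T cells carrying an RXR-alpha UAS beta-lactamase reporter; series mostly up to about 77 µM; nearly all actives have a fitted effect of over 50% in size.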 The method in brief:
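In this parallel viability measure, GeneBLAzer RXR-alpha HEK 293T cells (2% charcoal-stripped FBS) were given a 5 hr preincubation, treated with compounds 16 hr at 37 C, and read by CellTiter-Glo luminescence.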

Experiment [2] is described as follows: qHTS assay to identify small molecule antagonists of the retinoid acid receptor (RAR) signaling pathway - cell viability counter screen (AID 1159551). Note: nearly all actives have a fitted effect of over 35% in size. An outline of the steps:
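C3RL4 RARE-luciferase cells, 1,000/well, incubated overnight, then dosed with compound plus 1 uM retinol (final). After 6 hr at 37 C, viability read by CellTiter-Glo ATP luminescence following 30 min at room temperature.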

Experiment [3] can be described thus: qHTS assay to identify small molecule antagonists of the retinoic acid receptor (RAR) signaling pathway (AID 1159552; note: nearly all actives have a fitted effect of over 50% in size). An outline of the steps:
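C3RL4 RARE-luc cells, overnight plating; retinol 1 uM final added right after compound; 6 hr 37 C; luciferase read at 30 min RT.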

Experiment [4] in a line: qHTS assay to identify small molecule agonists of the retinoic acid receptor (RAR) signaling pathway (AID 1159553). An outline of the steps:
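C3RL4 RARE-luciferase cells were seeded at 1,000/well and grown overnight at 37 C, then exposed to compounds for 6 hr at 37 C, 5% CO2. Luciferase reagent was added and luminescence was read after 30 min at room temperature.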
Background: In qHTS, concentration-response curves come from the screen itself.

Experiment [5] in a line: qHTS assay to identify small molecule antagonists of the estrogen related receptor (ERR) signaling pathway from Tox21 library - cell viability counter screen (AID 1224834). Note: nearly all actives have a fitted effect of over 30% in size. The method in brief: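 ERR reporter cells, 2,000 per well, rested 6 h, then exposed to compound in DMSO for 17.5 hours at 37 C. Viability read as fluorescence after 30 min with CellTiter-Fluor.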
Experiment [6] addresses Luciferin 4-monooxygenase (Photinus pyralis) (UniProt P08659). Description: qHTS assay to identify small molecule inhibitors of firefly luciferase (AID 1224835). Note: series mostly up to about 120 µM; nearly all actives have a fitted effect of over 25% in size. The method in brief: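 Biochemical qHTS: compounds run as interplate titrations against purified firefly enzyme, with D-luciferin and ATP each at its KM concentration. Light output recorded by CCD imaging.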
Experiment [7] can be described thus: qHTS assay to identify small molecule agonists of the constitutive androstane receptor (CAR) signaling pathway - cell viability counter screen (AID 1224836). Note: series mostly up to about 92 µM; nearly all actives have a fitted effect of over 45% in size. An outline of the steps: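 Using CellTiter-Fluor, viability of HepG2 cells harbouring hCAR and CYP2B6-2.2kb was measured following 23 h incubation with a 15-concentration compound series plus PK11195 (0.75 uM final).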

Experiment [8] in a line: qHTS assay to identify small molecule antagonists of the constitutive androstane receptor (CAR) signaling pathway - cell viability counter screen (AID 1224837). Note: series mostly up to about 92 µM; nearly all actives have a fitted effect of over 45% in size. The method in brief: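 HepG2 cells stably carrying hCAR and CYP2B6-2.2kb reporter, stimulated with 50 nM CITCO and compounds at 15 concentrations for 23 h at 37 C. Viability measured by CellTiter-Fluor fluorescence.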

Experiment [9] deals with Nuclear receptor subfamily 1 group I member 3 (Homo sapiens) (UniProt Q14994). Description: qHTS assay to identify small molecule antagonists of the constitutive androstane receptor (CAR) signaling pathway (AID 1224838). Note: nearly all actives have a fitted effect of over 40% in size. An outline of the steps: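 HepG2 cells stably carrying hCAR and a CYP2B6-2.2kb luciferase reporter, seeded 4 hrs before compound (15 concentrations). Stimulated with 50 nM CITCO for 24 hr at 37 C. ONE-Glo luminescence read after 30 min at room temperature.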

Experiment [10] shares this target. Description: qHTS assay to identify small molecule agonists of the constitutive androstane receptor (CAR) signaling pathway (AID 1224839). Note: nearly all actives have a fitted effect of over 15% in size. Note: potency is the fitted concentration of half-maximal effect. An outline of the steps: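 Double-stable HepG2 cells (hCAR, CYP2B6-2.2kb) seeded 4 h before compound addition. Exposure 24 h with 0.75 uM PK11195 final. Luciferase detected by ONE-Glo.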
Experiment [11] can be described thus: qHTS assay to identify small molecule antagonists of the estrogen related receptor signaling pathway with the pleiotropic PPARgamma coactivator (PGC) from Tox21 10K library - cell viability counter screen (AID 1224840; active = well fitted cell-killing curve with a large enough effect in the repeat runs, not every such curve was filed as active; note: nearly all actives have a fitted effect of over 40% in size). An outline of the steps: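 PGC/ERR cells (2,000/well) plated 6 h, then compound-treated for 17.5 h at 37 C. Viability measured by CellTiter-Fluor fluorescence after 30 min at 37 C, multiplexed with the pathway assay.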

A short description of experiment [12]: qHTS assay to identify small molecule agonists of the estrogen related receptor signaling pathway with the pleiotropic PPARgamma coactivator (PGC) from Tox21 10K library (AID 1224842). Note: nearly all actives have a fitted effect of over 15% in size. An outline of the steps: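 PGC/ERR reporter cell line, 2,000 cells per well, incubated 6 h at 37 C before 23 nL compound in DMSO was added. After 18 h at 37 C, One-Glo luminescence read following 30 min at room temperature.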

The nature of experiment [13]: qHTS assay to identify small molecule antagonists of the estrogen related receptor signaling pathway with the pleiotropic PPARgamma coactivator (PGC) from Tox21 10K library (AID 1224841; call rule not given here; note: series mostly up to about 92 µM; actives are mostly falling curves and most rising ones were filed inactive; nearly all actives have a fitted effect of over 50% in size). An outline of the steps:
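PGC/ERR cell line, 2,000 cells/well, pre-incubated 6 hours at 37 C, then exposed to compounds for 18 hours at 37 C; luciferase read with One-Glo luminescence after 30 min at room temperature.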

Experiment [14] can be described thus: qHTS assay to identify small molecule antagonists of the estrogen related receptor (ERR) signaling pathway - cell viability counter screen (AID 1224818). Note: series mostly up to about 46 µM. An outline of the steps:
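ERR cells, 2,000 per well, compound added after 6 h and incubated 17.5 h at 37 C. Viability read by CellTiter-Fluor fluorescence after a further 30 min at 37 C.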

The nature of experiment [15]: qHTS assay to identify small molecule antagonists of the estrogen related receptor (ERR) signaling pathway (AID 1224819;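 note: luminescence from an ERR-driven luciferase reporter measured with One-Glo reagent; series mostly up to about 46 µM; nearly all actives have a fitted effect of over 50% in size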). The method in brief: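 ERR reporter cell line (NTP) plated at 2,000 cells/well, settled 6 h at 37C/5% CO2, then exposed to LOPAC compounds for 18 h at 37C. One-Glo luciferase luminescence read after 30 min at room temperature.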
Experiment [16] can be described thus: qHTS assay to identify small molecule agonists of the estrogen related receptor (ERR) signaling pathway (AID 1224820). The method in brief: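 ERR reporter cell line (from NTP), 2,000 cells/well, incubated 6 h before compound addition, then 18 h at 37 C. Luminescence measured 30 min after One-Glo reagent at room temperature.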
For experiment [17], the system named is estrogen-related receptor alpha (ERRalpha) with PGC-1alpha coactivator, human. Description: qHTS assay to identify small molecule antagonists of the estrogen related receptor signaling pathway with the pleiotropic PPARgamma coactivator (PGC) (AID 1224821; calls by dose curve). An outline of the steps: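 PGC/ERR reporter cell line, plated 6 h before compound addition, then exposed 18 h at 37 °C. Luciferase activity read by luminescence 30 min after One-Glo addition; decrease indicates antagonism.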

Experiment [18] can be described thus: qHTS assay to identify small molecule antagonists of the estrogen related receptor signaling pathway with the pleiotropic PPARgamma coactivator (PGC) cell viability counter screen (AID 1224822; note: series mostly up to about 46 µM). An outline of the steps:
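PGC/ERR cells rested 6 h, then compound-treated 17.5 h at 37 C. CellTiter-Fluor added for 30 min at 37 C, viability measured by fluorescence intensity.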

Experiment [19] is described as follows: qHTS assay to identify small molecule agonists of the estrogen related receptor signaling pathway with the pleiotropic PPARgamma coactivator (PGC) (AID 1224823). An outline of the steps: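 PGC/ERR reporter cells seeded 6 h, then exposed to compounds (23 nL in DMSO) for 18 h at 37 C. One-Glo luciferase luminescence read after 30 min at room temperature.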

Experiment [20] deals with Thyrotropin receptor (Homo sapiens) (UniProt P16473). Description: qHTS assay to identify small molecule agonists of the thyroid stimulating hormone receptor (TSHR) signaling pathway (AID 1224843; calls by dose curve; note: nearly all actives have a fitted effect of over 45% in size). The method in brief:
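TSHR-HEK293 cells in agonist mode, 30 min room-temperature step, then cAMP measured by competitive HTRF (cAMP-d2 with anti-cAMP cryptate) after 1 h at room temperature. Tested at 15 concentrations in triplicate.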

Inconclusive results are not listed. Unmarked numbers belong to inactive results. Calls of active or inactive are those of the source. Unless noted, calls come from the whole dose curve; as a rule, active = well fitted curve in the direction sought with a large enough effect in the repeat runs; inconclusive = weak or mixed curves; inactive = no such curve, though single readings can be large; an effect the other way counts as inactive or inconclusive.

Nuclear receptor subfamily 1 group I member 3 (Homo sapiens), sequence (Q14994 whole entry, looked up): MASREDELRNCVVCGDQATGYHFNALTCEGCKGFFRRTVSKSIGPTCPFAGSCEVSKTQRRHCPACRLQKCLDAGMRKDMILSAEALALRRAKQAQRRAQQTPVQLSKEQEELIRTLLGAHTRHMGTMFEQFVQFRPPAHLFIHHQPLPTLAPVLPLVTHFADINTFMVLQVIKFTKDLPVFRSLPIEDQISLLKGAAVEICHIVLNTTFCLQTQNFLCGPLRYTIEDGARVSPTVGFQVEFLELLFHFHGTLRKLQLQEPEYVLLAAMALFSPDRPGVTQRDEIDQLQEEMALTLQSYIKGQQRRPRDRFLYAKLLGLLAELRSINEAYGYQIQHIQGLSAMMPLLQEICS
Luciferin 4-monooxygenase (Photinus pyralis), sequence (P08659 whole entry, looked up): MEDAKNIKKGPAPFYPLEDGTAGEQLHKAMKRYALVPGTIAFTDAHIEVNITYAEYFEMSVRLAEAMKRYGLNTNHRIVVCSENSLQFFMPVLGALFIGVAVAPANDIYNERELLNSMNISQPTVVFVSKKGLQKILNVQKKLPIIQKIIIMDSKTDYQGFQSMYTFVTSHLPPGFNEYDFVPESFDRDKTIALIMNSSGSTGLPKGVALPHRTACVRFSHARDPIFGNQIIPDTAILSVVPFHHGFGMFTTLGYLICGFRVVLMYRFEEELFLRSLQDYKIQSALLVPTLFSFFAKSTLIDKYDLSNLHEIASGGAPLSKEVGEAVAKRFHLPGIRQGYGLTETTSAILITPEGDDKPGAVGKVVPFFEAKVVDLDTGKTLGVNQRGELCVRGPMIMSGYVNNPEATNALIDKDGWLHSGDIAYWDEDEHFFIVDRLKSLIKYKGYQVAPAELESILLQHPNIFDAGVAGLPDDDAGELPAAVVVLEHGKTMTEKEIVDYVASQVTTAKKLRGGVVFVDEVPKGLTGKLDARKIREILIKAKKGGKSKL
Thyrotropin receptor (Homo sapiens), sequence (P16473 whole entry, looked up): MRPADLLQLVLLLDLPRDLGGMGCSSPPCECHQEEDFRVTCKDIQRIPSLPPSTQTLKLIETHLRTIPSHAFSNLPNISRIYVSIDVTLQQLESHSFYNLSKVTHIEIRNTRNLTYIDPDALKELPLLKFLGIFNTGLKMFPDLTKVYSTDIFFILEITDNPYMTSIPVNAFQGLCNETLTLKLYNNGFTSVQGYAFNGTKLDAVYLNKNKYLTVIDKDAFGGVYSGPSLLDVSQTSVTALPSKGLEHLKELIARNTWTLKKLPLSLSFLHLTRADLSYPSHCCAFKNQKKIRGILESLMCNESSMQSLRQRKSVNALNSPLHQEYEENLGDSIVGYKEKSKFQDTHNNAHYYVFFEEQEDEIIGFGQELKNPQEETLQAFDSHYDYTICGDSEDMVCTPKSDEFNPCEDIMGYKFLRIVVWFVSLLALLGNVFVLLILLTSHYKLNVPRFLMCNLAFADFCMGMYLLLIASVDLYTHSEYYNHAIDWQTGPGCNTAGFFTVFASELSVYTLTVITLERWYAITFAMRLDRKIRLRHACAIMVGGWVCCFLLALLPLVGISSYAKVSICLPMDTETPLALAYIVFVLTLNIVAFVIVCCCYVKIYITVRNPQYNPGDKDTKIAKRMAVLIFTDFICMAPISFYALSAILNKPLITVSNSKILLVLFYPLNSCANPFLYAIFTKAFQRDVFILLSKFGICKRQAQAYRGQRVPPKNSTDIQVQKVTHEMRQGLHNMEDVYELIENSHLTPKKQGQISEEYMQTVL

As for `CN(C)CCN(Cc1ccsc1)c1ccccn1`, the Potency result in experiment [1], in experiment [2], in [3], in experiment [4], in [5] and in experiment [6] was “inactive” in each case. Moreover, the Potency entry in experiment [7], in experiment [8], in experiment [9], in [10] and in experiment [11] was “inactive” throughout.
On to `Nc1ccccc1S(=O)(=O)c1ccccc1`, for which the Potency result in experiment [1], in experiment [2], in [3], in experiment [4], in experiment [5] and in [6] was “inactive” in each case. Further, the Potency entry in experiment [7], in experiment [8], in experiment [9], in [11] and in [12] was “inactive” throughout.
In the case of `COc1cccc(N(C)C(=S)Oc2ccc3c(c2)CCCC3)n1`, the Potency entry in [1], in experiment [2], in [3], in experiment [4], in [5] and in experiment [6] was “inactive” in each case. Besides, the Potency result in [7], in experiment [8], in experiment [9], in [10] and in experiment [11] was “inactive” each time.
`CCOC(=O)C(F)(F)F`: the Potency result in experiment [1], in experiment [2], in experiment [3], in experiment [4], in [5] and in [6] was “inactive” in each case. The Potency entry in experiment [7], in experiment [8], in experiment [9], in experiment [10] and in experiment [11] was “inactive” in each case.
For `O=C(O)c1nc(Cl)c(Cl)c(Cl)c1Cl`, the Potency entry in [1], in [2], in [3], in experiment [4], in [5] and in experiment [6] was “inactive” each time. The Potency entry in experiment [7], in experiment [8], in experiment [9], in experiment [11], in experiment [13] and in experiment [12] was “inactive” in each case. For the same compound, in experiment [10], the Potency was 17.2 µM (active).
Regarding `COc1cc2nc(N(C)CCCNC(=O)C3CCCO3)nc(N)c2cc1OC` (centres undefined), the Potency result in experiment [1], in [2], in experiment [3], in [4], in experiment [15] and in experiment [17] was “inactive” each time. In addition, the Potency result in experiment [6], in [8], in experiment [11], in [12] and in [20] was “inactive” each time. In addition, the outcome in experiment [14], in experiment [16], in experiment [18] and in experiment [19] was inactive.
On to `CCC(=O)O[C@]1(C(=O)CCl)[C@@H](C)C[C@H]2[C@@H]3CCC4=CC(=O)C=C[C@]4(C)[C@@]3(F)[C@@H](O)C[C@@]21C`, for which the Potency entry in [1], in experiment [2], in experiment [3], in experiment [4], in [5] and in experiment [6] was “inactive” in each case. Besides, the Potency entry in experiment [7], in experiment [8], in experiment [9], in [11], in experiment [12] and in experiment [20] was “inactive” each time.
As for `CC1OC(=O)C(C)OC1=O` (centres undefined), the Potency entry in [1], in experiment [2], in experiment [3], in experiment [4], in experiment [5] and in experiment [6] was “inactive” each time. Also, the Potency result in experiment [7], in [8], in [9] and in experiment [11] was “inactive” each time.
In the case of `COc1ccc2cccc(CCNC(C)=O)c2c1`, the Potency result in [1], in experiment [2], in experiment [3], in experiment [4], in experiment [5] and in [6] was “inactive” each time. For the same compound, the Potency result in experiment [7], in [8], in [9] and in experiment [11] was “inactive” throughout.
